# Data as given in PubChem BioAssay (Tox21).
# Results filed as inconclusive are left out. A number with no mark means an inactive call. Activity calls are given as the source filed them. Calls follow the shape of the dose curve; as a rule, active = well fitted activation curve with a large enough effect in the signal ratio in the repeat runs (not every such curve was filed as active); inconclusive = weak or mixed curves, or effect the other way; inactive = flat fitted curve, though single readings scatter; the % refers to the signal ratio.
# Target: Estrogen receptor beta (Homo sapiens) (UniProt Q92731)
# Sequence (Q92731 whole entry, looked up): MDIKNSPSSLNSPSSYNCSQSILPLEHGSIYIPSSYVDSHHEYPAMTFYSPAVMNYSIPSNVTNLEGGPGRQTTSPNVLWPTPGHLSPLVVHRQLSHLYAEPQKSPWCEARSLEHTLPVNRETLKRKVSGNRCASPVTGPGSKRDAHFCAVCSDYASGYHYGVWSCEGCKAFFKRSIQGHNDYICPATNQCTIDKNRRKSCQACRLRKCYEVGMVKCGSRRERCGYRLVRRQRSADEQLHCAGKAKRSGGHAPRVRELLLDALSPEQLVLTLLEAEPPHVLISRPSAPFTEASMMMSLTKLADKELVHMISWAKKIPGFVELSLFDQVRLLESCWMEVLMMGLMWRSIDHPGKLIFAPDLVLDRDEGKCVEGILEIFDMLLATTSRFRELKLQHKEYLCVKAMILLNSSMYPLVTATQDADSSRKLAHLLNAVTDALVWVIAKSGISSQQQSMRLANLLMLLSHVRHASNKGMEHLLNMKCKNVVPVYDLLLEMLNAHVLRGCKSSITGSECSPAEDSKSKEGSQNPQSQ
# Experiment: qHTS assay to identify small molecule agonists of the estrogen receptor beta (ER-beta) signaling pathway (AID 1259377)
# Settings: ER-beta-UAS-bla HEK293T, beta-lactamase FRET ratio, 16 h; series mostly up to 92.4 µM; activation: at the top concentration
# Outline: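 A UAS-controlled beta-lactamase reporter in ER-beta-UAS-bla HEK293T cells reports receptor activation. Compounds act for 16 hr at 37C in 2% charcoal-stripped serum, and a FRET substrate is read by fluorescence after 2 hours.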
# % is scaled to controls: 0 for no effect and ±100 for the full control effect; potency is read from the fitted curve at half-maximal effect.
SMILES,activation,Potency
O=C1NC(=O)c2cccc3cccc1c23,1.68%,
O=[N+]([O-])C1(Br)COCOC1,3.84%,
Nc1c(Cl)cc(Cl)cc1[N+](=O)[O-],3.29%,
C=C(C)c1ccccc1,3.75%,
CCCCCc1ccco1,-0.378% [at 42.5 µM],
CSCC[C@H](NC(=O)[C@H](Cc1c[nH]c2ccccc12)NC(=O)CCNC(=O)OC(C)(C)C)C(=O)N[C@@H](CC(=O)O)C(=O)N[C@@H](Cc1ccccc1)C(N)=O,4.89% [at 42.5 µM],
CCCCCCOC(=O)CCCCC,0.606%,
O=C(Nc1ccc(C(=O)O)c(O)c1)c1ccccc1,-0.1% [at 42.5 µM],
COC(OC)OC,-0.394%,
CC(C)COC(=O)COc1cc(Cl)c(Cl)cc1Cl,1.07%,
O=c1[nH][nH]c(=O)c2cc([N+](=O)[O-])ccc12,-1.55%,
COC(=O)CC(C(C)=O)C(=O)OC (stereo unspecified),-1.19%,
CC[C@H]1OC(=O)[C@H](C)[C@@H](O[C@H]2C[C@@](C)(OC)[C@@H](O)[C@H](C)O2)[C@H](C)[C@@H](O[C@@H]2O[C@H](C)C[C@H](N(C)C)[C@H]2O)[C@](C)(O)C[C@@H](C)CN(C)[C@H](C)[C@@H](O)[C@]1(C)O,-1.2% [at 42.5 µM],
SCCc1cnccn1,9.42%,
Cc1ccc(N(CC2=NCCN2)c2cccc(O)c2)cc1,1.78% [at 42.5 µM],
O=C(c1ccccc1)c1ccc(O)cc1,,12.3 µM (active)
O=C(O)CO,0.161%,
ClC1=C(Cl)C1(Cl)Cl,3.27%,
CCSC(=O)N(CC)CC,0.201%,
CC(C)C(=O)OCCOc1ccccc1,0.117%,
CCN(Cc1cccc(S(=O)(=O)O)c1)c1ccc(C(=C2C=CC(=[N+](CC)Cc3cccc(S(=O)(=O)O)c3)C=C2)c2ccccc2S(=O)(=O)[O-])cc1,0.42% [at 42.5 µM],
